For 7 compounds, outcome, Potency and max activation results are on record in PubChem BioAssay (Tox21).

Test [1] addresses Thyrotropin-releasing hormone receptor (Homo sapiens) (UniProt P34981). Nature of the test: qHTS assay to identify small molecule agonists of the thyrotropin-releasing hormone receptor (TRHR) signaling pathway (AID 1346891; calls by dose curve; further: series mostly up to about 58 µM). In short, it runs like this: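 Screening of agonists relied on calcium signalling in HEK293 cells expressing human TRHR: dye loading 2 h at 37 °C preceded compound addition and a 3-min fluorescence time course.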

Test [2] can be described thus: Human pregnane X receptor (PXR) small molecule agonists, qHTS cell viability counter screen (AID 1346977). Further: nearly all actives have a fitted effect of over 50% in size. In short, it runs like this:
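Tox21 qHTS format; PXR-Luc HepG2, 2,000/well, charcoal-stripped FBS 5%. Cpd exposure 24hr. Read: CellTiter-Fluor fluorescence, multiplexed with luciferase.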

The nature of test [3]: Caspase-3/7 induction in CHO-K1 cells by small molecules, qHTS cell viability counter screen (AID 1346979). Further: nearly all actives have a fitted effect of over 35% in size. In short, it runs like this:
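CellTiter-Fluor viability check, qHTS format: wild-type CHO-K1, 16hr compound treatment, 1hr reagent incubation, fluorescence read.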

A short description of test [4]: Caspase-3/7 induction in CHO-K1 cells by small molecules, qHTS assay (AID 1346980). Further: nearly all actives have a fitted effect of over 15% in size. In short, it runs like this:
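Luminescent Caspase-Glo 3/7 read (30min, room temperature) quantified apoptosis induction. Cells were wild-type CHO-K1, treated with compound for 17hr at 37 C and 5% CO2.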

Test [5] has as its target Nuclear receptor subfamily 1 group I member 2 (Homo sapiens) (UniProt O75469). The test can be described thus: Human pregnane X receptor (PXR) small molecule agonists, qHTS assay (AID 1346982). Further: nearly all actives have a fitted effect of over 35% in size. Further: potency means the concentration at half of the fitted maximal effect. An outline of the steps: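 We seeded PXR-Luc HepG2 cells in assay medium containing 5% charcoal-stripped FBS, added compounds 5 hr later, incubated 24 hr, and read luminescence with ONE-Glo reagent.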

The target in test [6] is Nuclear receptor subfamily 1 group I member 2 (Rattus norvegicus) (UniProt Q9R1A7). Nature of the test: Rat pregnane X receptor (rPXR) activation by small molecules, qHTS assay (AID 1346983). Further: nearly all actives have a fitted effect of over 20% in size. The note with it: rPXR luciferase reporter cells, One-Glo luminescence, 24 h; active compounds read high. In short, it runs like this:
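Luminescent readout (One-Glo luciferase, 30 min room temperature) followed 24 hr compound treatment at 37 C of rPXR cells plated 2,000 per well and preincubated 5hr; qHTS format with compounds delivered in DMSO.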

The target of test [7] is Nuclear receptor subfamily 1 group I member 2 (Homo sapiens) (UniProt O75469). Nature of the test: Human pregnane X receptor (PXR) activation by small molecules, qHTS assay (AID 1346985). Further: nearly all actives have a fitted effect of over 40% in size. In short, it runs like this: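 DPX-2 cells (HepG2 co-transfected with a PXR response element and a CYP3A4-promoter luciferase construct) were seeded at 2,000 per well, rested 5 hr at 37C, then exposed to DMSO-dissolved compounds for 24 hr. Activation was read as luciferase luminescence.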

Test [8] has as its target Acetylcholinesterase (Homo sapiens) (UniProt P22303). The test can be described thus: Acetylcholinesterase (AChE) small molecule antagonists: enzyme-based qHTS assay (AID 1347397; calls by dose curve; further: nearly all actives have a fitted effect of over 55% in size). The note with it: Potency: AChE enzyme activity inhibition; outcome: AChE enzyme activity inhibition. An outline of the steps:
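rhAChE 50 mU/mL (dispensed) + cpd or DMSO, 30 min RT; add DTNB/acetylthiocholine cocktail, 10 min RT; colorimetric thiocholine readout. qHTS, 1536-well format.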

Test [9] shares this target. Nature of the test: Acetylcholinesterase (AChE) small molecule antagonists: enzyme-based qHTS assay with human liver microsomes (AID 1347399; calls by dose curve; further: nearly all actives have a fitted effect of over 60% in size). Conditions: Potency: qHTS inhibition; outcome: qHTS inhibition. An outline of the steps:
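Recombinant human AChE (50 mU/mL in the enzyme mix) and human liver microsomes (0.25 mg/mL final) were preincubated with compound and NADPH (0.25 mg/mL final) for 30 min at 37 C. Acetylthiocholine/DTNB was then added; thiocholine was read colorimetrically after 10 min at room temperature.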

For test [10], the target named is Cytochrome P450 2D6 (Homo sapiens) (UniProt P10635). Nature of the test: Cytochrome P450 Family 2 Subfamily D Member 6 (CYP2D6) small molecule antagonists: luciferase reporter qHTS assay (AID 1671196). Further: nearly all actives have a fitted effect of over 50% in size. Further: potency means the concentration at half of the fitted maximal effect. An outline of the steps: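 Luminescence (RLU), read 20 min after detection reagent, indicated CYP2D6 conversion of proluciferin to luciferin during a 1 h NADPH-dependent reaction at room temperature.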

Test [11] addresses Cytochrome P450 2C19 (Homo sapiens) (UniProt P33261). The test can be described thus: Cytochrome P450 Family 2 Subfamily C Member 19 (CYP2C19) small molecule antagonists: luciferase reporter qHTS assay (AID 1671197). Further: nearly all actives have a fitted effect of over 65% in size. Further: potency means the concentration at half of the fitted maximal effect. An outline of the steps:
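Enzyme-substrate mix with proluciferin substrate (P450-Glo CYP2C19 system) preincubated with compounds 10 min at room temperature; NADPH regeneration solution added, 37C for 1 h; detection reagent stops reaction, luminescence read after 20 min. Ketoconazole positive control.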

Test [12] deals with Cytochrome P450 1A2 (Homo sapiens) (UniProt P05177). Nature of the test: Cytochrome P450 Family 1 Subfamily A Member 2 (CYP1A2) small molecule antagonists: luciferase reporter qHTS assay (AID 1671199). Further: nearly all actives have a fitted effect of over 50% in size. Further: potency means the concentration at half of the fitted maximal effect. In short, it runs like this: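 CYP1A2 turnover of a luminogenic substrate was quantified after 1 h with NADPH regeneration at room temperature. Furafylline served as positive control.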

Test [13] deals with Voltage-gated inwardly rectifying potassium channel KCNH2 (Homo sapiens) (UniProt Q12809). Nature of the test: Human Ether-a-go-go-Related Gene (hERG) channel small molecule antagonists: fluorescence cell-based qHTS assay (AID 1671200).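 Further: hERG-expressing U2OS cells given a thallium stimulus after FluxOR II dye loading; series mostly up to about 77 µM; nearly all actives have a fitted effect of over 50% in size.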 In short, it runs like this:
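Kinetic two-minute fluorescence traces, sampled at 1 s, were collected following thallium stimulus of U2OS cells (1000 per well) that had been cultured overnight at 37 C and loaded with FluxOR II.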

In test [14] the target is Cytochrome P450 3A4 (Homo sapiens) (UniProt P08684). The test can be described thus: Cytochrome P450 Family 3 Subfamily A Member 4 (CYP3A4) small molecule antagonists: luciferase reporter qHTS assay (AID 1671201). Further: nearly all actives have a fitted effect of over 50% in size. Further: potency means the concentration at half of the fitted maximal effect. In short, it runs like this: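 Proluciferin-to-luciferin conversion by CYP3A4, NADPH-regenerated, 1 h RT; luminescence read as RLU. Ketoconazole as control.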

The nature of test [15]: Caspase-3/7 induction in HepG2 cells by small molecules, qHTS cell viability counter screen (AID 1346981). Further: series mostly up to about 92 µM; nearly all actives have a fitted effect of over 30% in size. An outline of the steps: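 Multiplexed with the caspase-3/7 assay: HepG2 cells, 16 hr compound treatment, CellTiter-Fluor viability detection by fluorescence.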
The target of test [16] is Acetylcholinesterase (Homo sapiens) (UniProt P22303). The test can be described thus: Acetylcholinesterase (AChE) small molecule antagonists: colormetric cell-based qHTS assay (AID 1347395; calls by dose curve; further: nearly all actives have a fitted effect of over 30% in size). An outline of the steps:
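AChE inhibition read colorimetrically via DTNB–thiocholine in SH-SY5Y cells. Compound 30 min, substrate 90 min, both 37 C.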

The target is the same in test [17]. Nature of the test: Acetylcholinesterase (AChE) small molecule antagonists: fluorescence cell-based qHTS assay (AID 1347398; calls by dose curve; further: nearly all actives have a fitted effect of over 50% in size). Conditions: Potency: AChE activity; outcome: AChE activity. An outline of the steps: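 Read-out is Thiolite Green fluorescence at Ex/Em = 490/520 nm, formed by reaction with thiocholine released when cellular AChE in SH-SY5Y cells hydrolyzes acetylthiocholine. Compounds were preincubated 30 min at 37 C before substrate.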

For test [18], the target named is Cytochrome P450 2C9 (Homo sapiens) (UniProt P11712). The test can be described thus: Cytochrome P450 Family 2 Subfamily C Member 9 (CYP2C9) small molecule antagonists: luciferase reporter qHTS assay (AID 1671198). Further: nearly all actives have a fitted effect of over 50% in size. Further: potency means the concentration at half of the fitted maximal effect. An outline of the steps:
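Enzyme-substrate mix preincubated with compound 10 min at room temperature; reaction started with NADPH regeneration solution, 1 h 37C. Luminescent luciferin product read after 20 min detection reagent.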

The structures appear in SMILES notation. A number with no mark means an inactive call. Inconclusive results are not listed. The source made the active and inactive calls. Unless noted, the call rests on the fitted dose curve; in most records, active means well fitted curve in the direction sought with a large enough effect in the repeat runs; inconclusive means weak or mixed curves; inactive means no such curve, though single readings can be large; an effect the other way counts as inactive or inconclusive.
On the % scale 0 is the no-effect control and ±100 the full control effect.

Chain of Cytochrome P450 2C19 (Homo sapiens) (P33261 whole entry, looked up): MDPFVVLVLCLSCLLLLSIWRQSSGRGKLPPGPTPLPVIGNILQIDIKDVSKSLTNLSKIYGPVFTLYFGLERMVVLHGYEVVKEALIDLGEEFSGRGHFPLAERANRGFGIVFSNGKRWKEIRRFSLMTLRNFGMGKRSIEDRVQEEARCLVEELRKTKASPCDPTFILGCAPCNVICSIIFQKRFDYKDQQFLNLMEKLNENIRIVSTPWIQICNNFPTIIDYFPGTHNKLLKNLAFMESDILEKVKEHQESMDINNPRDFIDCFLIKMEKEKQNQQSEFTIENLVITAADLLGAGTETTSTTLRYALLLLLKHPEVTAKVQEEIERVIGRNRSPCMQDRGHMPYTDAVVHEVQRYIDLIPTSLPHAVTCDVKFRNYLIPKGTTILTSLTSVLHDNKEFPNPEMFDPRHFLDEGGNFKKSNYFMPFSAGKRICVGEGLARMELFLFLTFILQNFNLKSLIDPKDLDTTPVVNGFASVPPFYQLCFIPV
Chain of Nuclear receptor subfamily 1 group I member 2 (Homo sapiens) (O75469 whole entry, looked up): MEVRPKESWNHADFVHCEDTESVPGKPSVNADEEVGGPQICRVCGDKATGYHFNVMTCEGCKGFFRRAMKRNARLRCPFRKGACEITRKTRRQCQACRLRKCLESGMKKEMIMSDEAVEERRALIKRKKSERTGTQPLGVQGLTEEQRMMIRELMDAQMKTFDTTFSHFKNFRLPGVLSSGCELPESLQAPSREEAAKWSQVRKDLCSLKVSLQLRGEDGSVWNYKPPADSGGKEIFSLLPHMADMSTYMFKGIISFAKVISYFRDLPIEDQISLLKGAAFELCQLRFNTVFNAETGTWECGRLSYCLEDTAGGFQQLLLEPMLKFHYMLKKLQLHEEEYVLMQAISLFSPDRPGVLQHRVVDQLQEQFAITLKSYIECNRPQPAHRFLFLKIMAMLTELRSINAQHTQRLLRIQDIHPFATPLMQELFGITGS
Chain of Cytochrome P450 1A2 (Homo sapiens) (P05177 whole entry, looked up): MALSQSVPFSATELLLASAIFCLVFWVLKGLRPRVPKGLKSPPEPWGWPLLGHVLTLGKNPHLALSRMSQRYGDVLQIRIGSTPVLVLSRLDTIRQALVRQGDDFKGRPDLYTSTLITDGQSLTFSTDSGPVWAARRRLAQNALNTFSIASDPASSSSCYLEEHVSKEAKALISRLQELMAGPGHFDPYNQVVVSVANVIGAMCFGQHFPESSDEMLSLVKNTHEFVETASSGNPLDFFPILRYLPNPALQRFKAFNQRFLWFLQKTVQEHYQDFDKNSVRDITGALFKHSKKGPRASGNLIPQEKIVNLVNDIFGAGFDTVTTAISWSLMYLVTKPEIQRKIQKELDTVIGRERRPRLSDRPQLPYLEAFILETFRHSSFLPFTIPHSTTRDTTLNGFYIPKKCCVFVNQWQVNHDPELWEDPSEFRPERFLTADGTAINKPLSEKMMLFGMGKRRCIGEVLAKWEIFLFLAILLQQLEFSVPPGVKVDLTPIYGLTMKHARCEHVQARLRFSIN
Chain of Cytochrome P450 3A4 (Homo sapiens) (P08684 whole entry, looked up): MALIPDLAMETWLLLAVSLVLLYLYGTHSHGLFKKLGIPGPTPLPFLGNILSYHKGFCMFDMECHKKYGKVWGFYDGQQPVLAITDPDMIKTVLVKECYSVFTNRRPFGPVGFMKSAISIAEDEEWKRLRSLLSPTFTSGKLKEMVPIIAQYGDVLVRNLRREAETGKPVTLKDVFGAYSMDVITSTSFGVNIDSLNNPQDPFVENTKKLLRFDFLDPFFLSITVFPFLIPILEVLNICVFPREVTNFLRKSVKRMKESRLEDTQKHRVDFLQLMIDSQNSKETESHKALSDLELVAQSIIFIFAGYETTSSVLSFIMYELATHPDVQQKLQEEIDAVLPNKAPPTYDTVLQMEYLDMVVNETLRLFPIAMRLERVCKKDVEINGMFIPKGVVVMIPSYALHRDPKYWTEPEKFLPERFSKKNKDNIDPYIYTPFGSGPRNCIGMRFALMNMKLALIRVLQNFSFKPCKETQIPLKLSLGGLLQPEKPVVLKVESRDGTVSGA
Chain of Voltage-gated inwardly rectifying potassium channel KCNH2 (Homo sapiens) (Q12809 whole entry, looked up): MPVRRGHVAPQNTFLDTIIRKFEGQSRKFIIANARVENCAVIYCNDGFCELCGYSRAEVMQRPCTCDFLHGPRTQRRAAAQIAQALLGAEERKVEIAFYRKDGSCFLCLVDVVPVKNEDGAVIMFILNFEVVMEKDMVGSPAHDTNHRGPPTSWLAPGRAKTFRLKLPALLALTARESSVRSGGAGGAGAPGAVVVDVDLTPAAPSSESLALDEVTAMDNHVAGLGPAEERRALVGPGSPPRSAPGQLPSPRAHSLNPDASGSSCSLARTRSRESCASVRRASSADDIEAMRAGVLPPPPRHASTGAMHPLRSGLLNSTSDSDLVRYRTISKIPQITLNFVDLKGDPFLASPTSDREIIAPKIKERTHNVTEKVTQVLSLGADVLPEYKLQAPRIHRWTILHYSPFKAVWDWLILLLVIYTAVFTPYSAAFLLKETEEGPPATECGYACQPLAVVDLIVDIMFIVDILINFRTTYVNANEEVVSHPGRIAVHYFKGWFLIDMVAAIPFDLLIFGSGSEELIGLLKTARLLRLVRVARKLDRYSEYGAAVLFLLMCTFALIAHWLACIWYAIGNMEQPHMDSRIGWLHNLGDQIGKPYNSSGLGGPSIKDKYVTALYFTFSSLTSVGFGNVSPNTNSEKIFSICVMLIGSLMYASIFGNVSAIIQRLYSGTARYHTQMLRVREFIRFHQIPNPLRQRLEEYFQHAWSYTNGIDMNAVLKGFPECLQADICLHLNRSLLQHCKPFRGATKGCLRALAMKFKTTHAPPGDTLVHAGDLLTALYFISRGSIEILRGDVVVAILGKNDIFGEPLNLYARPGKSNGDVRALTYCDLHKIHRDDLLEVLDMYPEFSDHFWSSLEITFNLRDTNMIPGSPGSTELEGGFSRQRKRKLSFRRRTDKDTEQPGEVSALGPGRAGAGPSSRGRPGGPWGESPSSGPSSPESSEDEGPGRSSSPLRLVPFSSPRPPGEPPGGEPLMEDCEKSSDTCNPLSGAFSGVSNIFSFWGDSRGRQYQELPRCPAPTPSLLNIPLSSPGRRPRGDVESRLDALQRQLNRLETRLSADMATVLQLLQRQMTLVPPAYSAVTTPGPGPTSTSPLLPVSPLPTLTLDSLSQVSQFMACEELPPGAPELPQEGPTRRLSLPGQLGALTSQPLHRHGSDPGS
Chain of Cytochrome P450 2D6 (Homo sapiens) (P10635 whole entry, looked up): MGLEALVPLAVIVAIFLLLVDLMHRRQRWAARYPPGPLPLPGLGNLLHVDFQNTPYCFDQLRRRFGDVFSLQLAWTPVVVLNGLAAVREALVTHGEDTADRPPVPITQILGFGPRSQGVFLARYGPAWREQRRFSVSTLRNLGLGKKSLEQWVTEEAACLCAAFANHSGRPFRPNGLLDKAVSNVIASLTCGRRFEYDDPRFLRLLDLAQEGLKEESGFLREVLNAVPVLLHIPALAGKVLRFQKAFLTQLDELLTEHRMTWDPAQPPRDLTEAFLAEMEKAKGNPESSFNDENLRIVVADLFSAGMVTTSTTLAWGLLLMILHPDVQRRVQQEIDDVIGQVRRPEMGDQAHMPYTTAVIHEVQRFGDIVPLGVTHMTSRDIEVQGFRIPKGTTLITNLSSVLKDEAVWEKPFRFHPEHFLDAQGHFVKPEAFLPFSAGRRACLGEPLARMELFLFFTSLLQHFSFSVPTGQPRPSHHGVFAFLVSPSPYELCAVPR
Chain of Thyrotropin-releasing hormone receptor (Homo sapiens) (P34981 whole entry, looked up): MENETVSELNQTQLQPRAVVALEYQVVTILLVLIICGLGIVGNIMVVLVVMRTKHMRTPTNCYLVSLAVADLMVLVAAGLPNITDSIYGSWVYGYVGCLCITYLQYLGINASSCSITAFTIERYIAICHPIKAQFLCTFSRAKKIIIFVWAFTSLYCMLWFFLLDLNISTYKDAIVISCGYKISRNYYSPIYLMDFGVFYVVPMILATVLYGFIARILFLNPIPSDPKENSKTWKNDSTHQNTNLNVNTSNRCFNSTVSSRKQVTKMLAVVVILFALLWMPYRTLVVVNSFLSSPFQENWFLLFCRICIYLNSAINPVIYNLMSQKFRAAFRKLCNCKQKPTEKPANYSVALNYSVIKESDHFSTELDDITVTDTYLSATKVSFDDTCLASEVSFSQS
Chain of Acetylcholinesterase (Homo sapiens) (P22303 whole entry, looked up): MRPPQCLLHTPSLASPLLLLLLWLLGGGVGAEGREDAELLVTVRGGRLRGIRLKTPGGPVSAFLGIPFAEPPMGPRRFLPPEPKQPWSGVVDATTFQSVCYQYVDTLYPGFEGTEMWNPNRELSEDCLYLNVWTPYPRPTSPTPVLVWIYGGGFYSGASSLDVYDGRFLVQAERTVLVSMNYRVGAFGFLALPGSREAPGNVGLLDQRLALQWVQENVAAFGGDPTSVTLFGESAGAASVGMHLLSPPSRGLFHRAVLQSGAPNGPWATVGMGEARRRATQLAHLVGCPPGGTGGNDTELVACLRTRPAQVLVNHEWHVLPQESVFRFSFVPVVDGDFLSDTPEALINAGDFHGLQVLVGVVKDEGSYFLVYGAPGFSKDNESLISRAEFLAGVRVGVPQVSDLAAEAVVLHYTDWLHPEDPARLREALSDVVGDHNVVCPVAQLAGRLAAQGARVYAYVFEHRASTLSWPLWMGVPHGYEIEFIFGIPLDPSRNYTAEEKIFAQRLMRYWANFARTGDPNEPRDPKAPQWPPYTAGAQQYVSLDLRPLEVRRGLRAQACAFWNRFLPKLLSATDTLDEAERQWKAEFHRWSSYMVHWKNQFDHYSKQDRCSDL

On to `CCCN1CCC[C@@H]2Cc3nc(N)ncc3C[C@H]21`, for which the compound was classed as inactive in test [1] and in test [4]. Moreover, the Potency result in [2], in test [3], in test [5], in test [7], in test [8] and in [9] was “inactive” each time. The Potency entry in test [11], in test [12], in [13] and in test [14] was “inactive” throughout. Besides, the max activation in test [6] was -1.3%. Also, the Potency in test [10] was 11 µM (active).
Turning to `O=c1[nH]c2ccccc2o1`, the result in test [1] and in test [4] was inactive. Besides, the Potency result in test [2], in [15], in test [5], in [16], in test [8] and in test [17] was “inactive” in each case. Also, the Potency entry in test [9], in [18], in [13] and in [14] was “inactive” each time.
For `CCC(=O)c1ccc(Cl)cc1`, the compound was classed as inactive in test [1] and in test [4]. The Potency entry in test [2], in test [3], in test [15], in [5], in [16] and in test [8] was “inactive” throughout. For the same compound, the Potency entry in test [17], in test [9], in test [11], in test [18], in [12] and in test [13] was “inactive” in each case. In addition, the Potency entry in test [14] was “inactive”.
On to `COc1ccc(C=O)cc1O`, for which the call in [1] and in test [4] was inactive. Moreover, the Potency entry in test [2], in [3], in test [15], in test [5], in [16] and in test [8] was “inactive” throughout. The Potency entry in [17], in test [9], in test [10], in test [18], in [13] and in test [14] was “inactive” in each case.
As for `C=CCCC#N`, the call in [1] and in test [4] was inactive. For the same compound, the Potency entry in [2], in test [15], in [5], in test [16], in test [8] and in test [17] was “inactive” in each case. Further, the Potency entry in test [9], in test [18], in test [13] and in test [14] was “inactive” each time. For the same compound, the Potency is 38.9 µM (active) in test [10] and 61.7 µM (active) in test [11].
Consider `CCCCCCC1CCOC1=O` (centres undefined), for which the compound was classed as inactive in [1] and in [4]. For the same compound, the Potency result in test [2], in test [3], in [15], in test [5], in test [16] and in test [8] was “inactive” each time. The Potency entry in [17], in test [9], in test [10], in test [18], in [13] and in test [14] was “inactive” in each case. The Potency in test [11] was 39.9 µM (active).
Take `NNCc1ccccc1`: the compound was called inactive in [1] and in [4]. For the same compound, the Potency entry in test [2], in test [3], in test [15], in test [16], in [8] and in test [17] was “inactive” in each case. Moreover, in [9], the Potency entry was “inactive”. The Potency in [5] was 55.5 µM (active); in [10], 11.5 µM (active); in test [11] it was 36.2 µM (active); in test [18] it was 45.6 µM (active); in [12], 12.9 µM (active); in [14], 32.3 µM (active).
